Among the data in PubChem BioAssay (NCATS) are max response, outcome and Potency values, retold here.

Molecules are shown by their SMILES. Where “and” joins values, the source holds several entries; their conditions need not be identical. Equal entries are not always repeated. Inconclusive results are not listed. Unmarked numbers belong to inactive results. Calls of active or inactive are those of the source. The call rests on the fitted dose curve; in most records, active means well fitted inhibition curve with a large enough effect; inconclusive means small, poorly fitted or top-dose-only effect; inactive means flat fitted curve, though single readings scatter.

Experiment in all cases: Cytotoxic Profiling of Annotated Libraries Using Quantitative High-Throughput Screening (AID 1296008); further: nearly all actives have a fitted effect of over 60% in size
Conditions in all cases: Five cell lines viability, CellTiter-Glo ATP luminescence, 48-72 h; max response: stronger effect = lower value

The test system of one test is CRL-7250. In a few lines:
(§1)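 Cells exposed to compounds for 48 or 72 hr at 37 degrees Celsius. Viability read as ATP-coupled luminescence with CellTiter-Glo after 10 min at room temperature.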

Another test concerns HEK293. In a few lines:
as §1

The test system of a further test is HaCat. In a few lines:
as §1

For another test, the system named is KB-3-1. The procedure, abridged:
as §1

For a further test, the system named is NIH3T3. In a few lines:
as §1
On the % scale 0 is the no-effect control and ±100 the full control effect; potency means the concentration at half of the fitted maximal effect.

For `C[C@@H]1CC[C@]2(C)C3(C)CC[C@@]2(OC3=O)[C@@]12C[C@H](c1ccoc1)OC2=O`, the max response in the test with CRL-7250 is -6.81%; with HaCat, -0.0916%; in the test on KB-3-1, -4.36%; in the test on NIH3T3, -0.649%. Moreover, the outcome in the test with HEK293 was inactive.
As to `C[C@@H]1O[C@@H](O[C@H]2[C@H](O[C@H]3CC[C@@]4(C)C(CC[C@]5(C)C4CC=C4[C@@H]6CC(C)(C)CC[C@]6(C(=O)O)CC[C@]45C)[C@]3(C)CO)OC[C@H](O)[C@@H]2O)[C@H](O)[C@H](O[C@@H]2OC[C@@H](O)[C@H](O)[C@H]2O)[C@H]1O` (stereo not given in full), the max response in the test with CRL-7250 was 0.8%; in the test on HaCat, 3.75%; in the test with NIH3T3, -3.35%. The call with HEK293 and in the test with KB-3-1 was inactive.
As for `C=C1C(=O)O[C@H]2[C@H]1[C@@H](OC(=O)C(C)CO)C[C@@]1(C)[C@H](O)CCC(=O)[C@H]21` (stereo not given in full), the max response with CRL-7250 is -10.3%; in the test on HaCat, -8.77%; with NIH3T3, -0.0339%. Also, the call with HEK293 and in the test with KB-3-1 was inactive.
Consider `CN(NC(=O)CC(=O)NN(C)C(=S)c1ccccc1)C(=S)c1ccccc1`, for which the Potency was 66 nM (active) in the test with CRL-7250; 11.6 nM (active) and 13.2 nM (active) in the test on HEK293; 36.6 nM (active) in the test with KB-3-1; 51.7 nM (active) and 26.3 nM (active) in the test with NIH3T3. Also, the result with HaCat was inactive.
For the compound `C=CC(C)(O)CO[C@@H]1O[C@H](CO)[C@@H](O)[C@H](O)[C@H]1O` (stereo not given in full), the max response with CRL-7250 is -1.51%; in the test with HaCat it was -30.3%; with KB-3-1, 1.27%; in the test with NIH3T3, -4.31%. For the same compound, the result with HEK293 was inactive.
As to `CC1(C)CC[C@]2(C(=O)O)CC[C@]3(C)C(=CCC4[C@@]5(C)CCC(O[C@@H]6OC[C@H](O)[C@H](O)[C@H]6O[C@@H]6O[C@H](CO)[C@@H](O)[C@H](O)[C@H]6O)[C@@](C)(CO)C5CC[C@]43C)[C@@H]2C1` (stereo not given in full), the max response with CRL-7250 is -0.0042%; in the test on KB-3-1, 4.54%; in the test with NIH3T3, 2.38%. Moreover, the call in the test on HEK293 and in the test on HaCat was inactive.
`Cc1cccc(-c2[nH]c(CNc3ccccc3F)nc2-c2ccc3ncnn3c2)n1`: the compound was classed as inactive with CRL-7250, with HEK293 and in the test with HaCat. Moreover, the max response with KB-3-1 is 6.62%. The Potency in the test with NIH3T3 is 7.31 µM (active).
Turning to `CC1(CO)CC[C@]2(C(=O)O[C@@H]3O[C@H](CO)[C@@H](O)[C@H](O)[C@H]3O)CC[C@]3(C)C(=CCC4[C@@]5(C)C[C@H](O)[C@H](O[C@@H]6OC[C@@H](O)[C@H](O)[C@H]6O)[C@@](C)(CO)C5CC[C@]43C)C2C1` (stereo not given in full), the outcome with CRL-7250, with HEK293 and in the test on KB-3-1 was inactive. For the same compound, the max response was -24.8% in the test with HaCat and 2.22% in the test with NIH3T3.
For the compound `CC1=CC2(O)/C=C/C(C)(O)CC(O)/C=C/C(=O)OC23C(=O)NC(CC(C)C)C3C1C` (stereo not given), the max response is -2.92% with CRL-7250 and -3.67% in the test with KB-3-1. For the same compound, the compound was classed as inactive in the test with HEK293, with HaCat and in the test with NIH3T3.
As to `CC(C)CC(=O)n1cc(C(N)=O)c(=O)cc1C(O)c1ccccc1` (stereo not given), the compound was called inactive in the test on CRL-7250, in the test with HEK293, with HaCat and with KB-3-1. Moreover, the max response with NIH3T3 was 0.668%.
As to `CC1=CC(=O)C2C(C)(C)CC(O)CC2(C)C1CO` (stereo not given), the max response with CRL-7250 was -38.7%; in the test with HaCat, -3.16%; with NIH3T3, 2.39%. Also, the call with HEK293 and in the test with KB-3-1 was inactive.
Take `C=C(C(=O)OC)C1CCC2(C)C(O[C@@H]3O[C@H](CO)[C@@H](O)[C@H](O)[C@H]3O)CC(=O)C(C)C2C1O` (stereo not given in full): the figures for the max response with CRL-7250 and in the test on HaCat were 1.28% and -1.72%, respectively. The call with HEK293, in the test on KB-3-1 and in the test with NIH3T3 was inactive.
As to `C=C(C)[C@@H]1CC[C@](C)(O)[C@@H](OC(=O)c2ccccc2)C1`, the result in the test with CRL-7250, in the test on HEK293 and in the test on NIH3T3 was inactive. Also, the max response is -0.346% in the test on HaCat and 2.9% in the test on KB-3-1.
As to `CC1CCC2(O1)C(C)(C)CC(O[C@@H]1O[C@H](CO[C@@H]3OC[C@](O)(CO)[C@H]3O)[C@@H](O)[C@H](O)[C@H]1O)CC2(C)O` (stereo not given in full), the max response in the test with CRL-7250 is -0.207%. Also, the result in the test on HEK293, in the test with HaCat, in the test on KB-3-1 and in the test on NIH3T3 was inactive.
As for `C=CC(C)(C)O[C@@H]1O[C@H](CO[C@@H]2OC[C@](O)(CO)[C@H]2O)[C@@H](O)[C@H](O)[C@H]1O`, the max response in the test with CRL-7250 is -2.3%. Besides, the compound was called inactive in the test on HEK293, with HaCat, in the test with KB-3-1 and in the test on NIH3T3.
For the compound `C=CC1(C)C=C2C(=O)CC3C(C)(C)CCCC3(C(=O)O)C2(O)CC1` (stereo not given), the compound was classed as inactive in the test on CRL-7250, in the test with HEK293, with HaCat and in the test on KB-3-1. Also, the max response in the test on NIH3T3 is -3.47%.
With `COc1cccc2c1CCC[C@H]2CN(C)CCc1ccc2ccoc2c1`, the call in the test with CRL-7250 and with HEK293 was inactive. Besides, the max response with HaCat is 3.47%; in the test with KB-3-1, 4.61%; in the test with NIH3T3, -8.39%.
In the case of `CC(CO[C@@H]1O[C@H](COC(=O)/C=C/c2ccc(O)c(O)c2)[C@@H](O)[C@H](O)[C@H]1O)C1(O)COC(=O)C1` (stereo not given in full), the max response in the test on CRL-7250 is -2.89%; in the test with HaCat, 3.48%; with KB-3-1, -4.71%; in the test on NIH3T3, -5.15%. The outcome in the test on HEK293 was inactive.
On to `CC(C)C1(O[C@@H]2O[C@H](CO)[C@@H](O)[C@H](O)[C@H]2O)CC=C(CO)CC1` (stereo not given in full), for which the result in the test with CRL-7250, in the test on HEK293 and with HaCat was inactive. For the same compound, the max response in the test with KB-3-1 was -0.585%; in the test on NIH3T3, 0.631%.
Regarding `C=C1CCC[C@]2(C)C[C@]3(O)OC(=O)C(C)=C3C[C@@H]12`, the outcome with CRL-7250, in the test with HEK293, in the test on HaCat, in the test with KB-3-1 and with NIH3T3 was inactive.
